Source: PubChem BioAssay
Hits are enriched below; roughly 3.5% of the tested compounds scored in any of these assays.
FadD28 FP inh: blocks FadD28 binding to the bisubstrate probe; inhibition, % at 12.5 µM; fluorescence polarization; 0.22% of 360,000 active; in the data active means inhibition above about 8.5%, passing the limit was not always enough
Rv3671c inh: inhibits the M. tuberculosis serine protease Rv3671c; P9WHR9; AID 2606; inhibition, % at 5.96 µM; 0.048% of 320,000 active; in the data active means inhibition above about 38%;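 further: extracellular domain of Rv3671c used as enzyme; 0% = enzyme with DMSO and 100% = no enzyme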
UGM FP inh: blocks M. tuberculosis UGM enzyme | 0.06% of 320,000 active | inhibition, % at 10 µM | purified UGM, fluorescence polarization probe displacement | AID 504406; in the data active means inhibition above about 10%, passing the limit was not always enough
Target sequence (P9WIQ1 whole entry, looked up): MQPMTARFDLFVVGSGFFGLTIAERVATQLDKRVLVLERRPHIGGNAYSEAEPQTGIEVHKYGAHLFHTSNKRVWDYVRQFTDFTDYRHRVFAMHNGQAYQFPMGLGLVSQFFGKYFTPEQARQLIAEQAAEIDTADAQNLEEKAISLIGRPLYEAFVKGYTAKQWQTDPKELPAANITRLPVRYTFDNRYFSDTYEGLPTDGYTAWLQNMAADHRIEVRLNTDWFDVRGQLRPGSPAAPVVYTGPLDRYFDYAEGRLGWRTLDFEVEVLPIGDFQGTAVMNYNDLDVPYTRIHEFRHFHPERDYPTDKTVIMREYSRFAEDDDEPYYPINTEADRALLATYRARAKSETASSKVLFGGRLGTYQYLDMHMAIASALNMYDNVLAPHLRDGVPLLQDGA
GDH-TPI inh: inhibits GDH-TPI coupling enzymes, artifact for Mtb FBA screen | AID 588335 | inhibition, % at 4.8 µM | 1.2% of 360,000 active | GDH-TPI coupled enzyme counterscreen, NADH absorbance; in the data active means inhibition above about 30%;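 further: 0% = DMSO wells and 100% = wells lacking the enzyme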
Mtb hypoxia inh: inhibitors of hypoxia-regulated fluorescent reporter in Mycobacterium tuberculosis; M. tuberculosis hypoxia-regulated fluorescent reporter, fluorescence; fluorescence inhibition, % (concentration not given with the values); 0.1% of 300,000 active; in the data active means fluorescence inhibition mostly above about 23%, no sharp cut-off; inactive means mostly below about 17%
FBA Mtb inh: inhibits M. tuberculosis FBA enzyme. purified M. tuberculosis FBA, fluorescence read-out. 2.3% of 360,000 active. inhibition, % at 1 µM. AID 588726. P9WQA3; in the data active means inhibition above about 27%;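 further: 0% = vehicle and 100% = reference inhibitor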
* = called active by the depositor; ? = inconclusive; . = no result given; + = active, no number.

SMILES	FadD28 FP inh	Rv3671c inh	UGM FP inh	GDH-TPI inh	Mtb hypoxia inh	FBA Mtb inh
Oc1ccc(-c2nc3ccccn3c2NCc2ccc3c(c2)OCO3)cc1	-3	5	2	13	.	22
Nc1ccc2nc3c(=O)n(C4CCCCC4)c(=O)[nH]c3nc2c1	0	7	36*	6	-30	-15
CCN(CC)c1ccc(C=NN2CC(=O)NC2=S)cc1	.	.	.	.	13	.
COCCCn1c(C)nc2c(c1=O)c1nc3ccccc3nc1n2CCc1ccccc1	-3	1	2	20	14	36*
N#C/C(=C/c1ccc(Br)o1)C(N)=O	0	4	0	45*	.	0
COc1ccc(CCn2c(=N)c(C(=O)NC3CCCC3)cc3c(=O)n4ccccc4nc32)cc1	-6	7	-1	-2	3	-5
O=C(Cc1ccccc1)NNC(=O)Nc1ccc(Cl)c(Cl)c1	-1	3	3	-5	6	2
COc1cc(C(C)=O)ccc1OC(=O)c1cc2cccc(OC)c2oc1=O	-1	11	-1	57*	10	-2
COC(=O)C1=C(c2ccc(F)cc2F)CC2CCC1N2C(=O)NCCNC(C)=O (configuration not stated)	.	.	.	.	6	.
O=C1NN(c2ccc(F)c(Cl)c2)C(=O)/C1=C\c1cccc(OC(=O)c2cccs2)c1	26*	7	-1	3	.	-2
COC(=O)C1=C(c2ccccc2)CC2CCC1N2C(=O)N1CCCC1 (configuration not stated)	.	.	.	.	-1	.
COC(=O)[C@]1(C)CC1C(NP(=O)(c1ccccc1)c1ccccc1)c1ccccc1 (some centres not stated)	.	.	.	.	-1	.
COC(=O)[C@]1(C)NC(c2ccc(-c3ccc(F)cc3)cc2)C2C(=O)N(C)C(=O)C21 (some centres not stated)	.	.	.	.	15	.
Cc1ccc(/C=C/C(=O)Nc2nnc(C)s2)o1	1	-2	1	32*	5	2
Cc1ccc(-c2nc3cc(Cl)ccc3o2)cc1	0	5	-1	8	10	2
Cc1c(NC(=S)N/N=C/c2cc([N+](=O)[O-])ccc2O)c(=O)n(-c2ccccc2)n1C	2	7	1	49*	.	-11
COc1ccc(NC(=O)c2sc3nc(Cc4ccccc4)cc(C(F)(F)F)c3c2N)cc1OC	-2	8	3	14	1	-1
O=C(N=c1nc2ccccn2s1)c1ccccc1	0	-4	-1	32*	4	2
NC(=O)C1(NC(=O)C2CC3(CC(c4cccc(NC(=O)c5cc([N+](=O)[O-])cc([N+](=O)[O-])c5)c4)=NO3)CN2C(=O)c2ccccc2)CC1 (configuration not stated)	.	.	.	.	22	.
O=C(O)CCCCCN1C(=O)/C(=C\c2ccc(-c3ccc(Cl)cc3)o2)SC1=S	1	-1	-4	9	5	1
S=c1nc(-c2ccccc2)n(-c2ccccc2)[nH]1	-5	-4	1	-6	8	5
Cc1cc(C)n2nc(-c3ccco3)nc2n1	1	3	1	4	3	124*
Cc1cccc(-[n+]2c(C)cc(C)c3c(=O)[nH]c(=O)[nH]c32)c1	-2	6	.	33*	.	+
CCOc1[nH]n(-c2ccccc2)c(=O)c1C=NCC(=O)OC	-1	-3	4	1	13	0
Cc1ccc2cc3cc(C(=O)NCCCN4CCCC4)oc3nc2c1	-7	-5	1	38*	8	127*
SMILES	FadD28 FP inh	Rv3671c inh	UGM FP inh	GDH-TPI inh	Mtb hypoxia inh	FBA Mtb inh
Cc1noc(/C=C/N(C)C)c1S(=O)(=O)N1CCCC(C(=O)NC2CCCCC2C)C1 (configuration not stated)	?	-5	0	62*	10	-2
CN1CCc2c(sc3c2C(=O)NC(c2cccs2)N3)C1 (configuration not stated)	1	-15	2	15	1	26
CC1(C)CC(=O)C2=C(C1)c1c(ccc3ccccc13)NC2c1cc([N+](=O)[O-])cc([N+](=O)[O-])c1O (configuration not stated)	32*	10	2	9	1	-12
CC(C)n1c(O)c(N=Nc2ccc(Cl)c(C(=O)O)c2)c2ccccc21	11*	-8	0	12	3	-18
Cc1cccc(NC(=O)CN2C(=O)N/C(=C/c3cc(C)n(C(C)C)c3C)C2=O)c1	42*	-1	1	21	-3	-2
C/C(=N\NC(=O)CC#N)c1cc2ccc(O)cc2oc1=O	-2	4	2	17	.	+
O=C(c1cc(N2CCOCC2)c(F)cc1[N+](=O)[O-])N1CCOCC1	0	3	3	15	-1	51*
COc1ccc(NC(=O)C2CC(=O)N/C(=N/N=C/c3ccco3)S2)cc1 (configuration not stated)	-3	4	0	45*	.	-2
C(=N\n1cncn1)/c1ccc(N2CCOCC2)cc1	-1	-6	-1	46*	.	-3
O=C(NCC1CCCO1)c1ccc(-c2cccc(C(F)(F)F)c2)o1 (configuration not stated)	-5	-7	1	1	5	3
COc1ccc(C(=O)/C=C/c2ccc3c(c2)OCCO3)cc1	0	0	-1	36*	-2	2
